The source made the active and inactive calls.
How the values were obtained:
[1] = test system: Plasmodium falciparum Sir2 (PF13_0152, Sir2A); experiment: Plasmodium falciparum Sir2A binding compounds – biochemical, small-molecule microarray, 635 nm fluorescence, primary screen (AID 1098); details: fluorescence 635 nm, higher = more signal;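 further: score merges spot fluorescence intensity with its signal-to-noise ratio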
[2] = probe aDKK1 binding to arrayed compounds – biochemical, biotinylated probe, 635/667 nm fluorescence, primary screen (AID 1099); details: small-molecule microarray, higher = more signal;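 further: score merges 667nm spot fluorescence with signal to noise across triplicate slides; reference of the scale not given here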
[3] = probe aCHRDL2 binding to arrayed compounds – biochemical, biotinylated probe, 635/667 nm fluorescence, primary screen (AID 1100); details: small-molecule microarray, higher = more signal
[4] = change in splice reporter luminescence, either direction, cell-based, HEK293, spliceosome inhibition project, primary screen (AID 1101); details: HEK293 splicing luciferase reporter, 24 h, higher = more signal, called active from +8 up or from −8 down;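 further: HEK293 cells carrying a splicing-competent luciferase reporter gene; test concentration not given here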
[5] = biological target: Fibroblast growth factor 10 (Homo sapiens) (UniProt O15520); experiment: compounds binding fibroblast growth factor 10 – biochemical, small-molecule microarray, 635 nm fluorescence, primary screen (AID 1102); details: FGF10 binding, fluorescence 635 nm, higher = more signal
Sequence of Fibroblast growth factor 10 (Homo sapiens) (O15520 whole entry, looked up): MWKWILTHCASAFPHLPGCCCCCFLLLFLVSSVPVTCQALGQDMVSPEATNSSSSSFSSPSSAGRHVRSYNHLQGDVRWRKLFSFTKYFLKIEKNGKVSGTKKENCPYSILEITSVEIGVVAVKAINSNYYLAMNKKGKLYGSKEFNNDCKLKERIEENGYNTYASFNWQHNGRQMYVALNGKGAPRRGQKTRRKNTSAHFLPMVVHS

[6] = test system: glycogen synthase kinase-3 (GSK3A per assay name; protocol says GSK3B); experiment: compounds binding glycogen synthase kinase-3 – biochemical, small-molecule microarray, 635 nm fluorescence, GSK3A, primary screen (AID 1103); details: fluorescence 635 nm, higher = more signal; further: the record names both GSK3A and GSK3B
[7] = biological target: Epidermal growth factor receptor (Homo sapiens) (UniProt P00533); experiment: compounds binding epidermal growth factor receptor – biochemical, small-molecule microarray, 635 nm fluorescence, primary screen (AID 1104); details: EGFR binding, higher = more signal;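 further: score merges 667 nm emission intensity with spot signal to noise over triplicate slides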
Sequence of Epidermal growth factor receptor (Homo sapiens) (P00533 whole entry, looked up): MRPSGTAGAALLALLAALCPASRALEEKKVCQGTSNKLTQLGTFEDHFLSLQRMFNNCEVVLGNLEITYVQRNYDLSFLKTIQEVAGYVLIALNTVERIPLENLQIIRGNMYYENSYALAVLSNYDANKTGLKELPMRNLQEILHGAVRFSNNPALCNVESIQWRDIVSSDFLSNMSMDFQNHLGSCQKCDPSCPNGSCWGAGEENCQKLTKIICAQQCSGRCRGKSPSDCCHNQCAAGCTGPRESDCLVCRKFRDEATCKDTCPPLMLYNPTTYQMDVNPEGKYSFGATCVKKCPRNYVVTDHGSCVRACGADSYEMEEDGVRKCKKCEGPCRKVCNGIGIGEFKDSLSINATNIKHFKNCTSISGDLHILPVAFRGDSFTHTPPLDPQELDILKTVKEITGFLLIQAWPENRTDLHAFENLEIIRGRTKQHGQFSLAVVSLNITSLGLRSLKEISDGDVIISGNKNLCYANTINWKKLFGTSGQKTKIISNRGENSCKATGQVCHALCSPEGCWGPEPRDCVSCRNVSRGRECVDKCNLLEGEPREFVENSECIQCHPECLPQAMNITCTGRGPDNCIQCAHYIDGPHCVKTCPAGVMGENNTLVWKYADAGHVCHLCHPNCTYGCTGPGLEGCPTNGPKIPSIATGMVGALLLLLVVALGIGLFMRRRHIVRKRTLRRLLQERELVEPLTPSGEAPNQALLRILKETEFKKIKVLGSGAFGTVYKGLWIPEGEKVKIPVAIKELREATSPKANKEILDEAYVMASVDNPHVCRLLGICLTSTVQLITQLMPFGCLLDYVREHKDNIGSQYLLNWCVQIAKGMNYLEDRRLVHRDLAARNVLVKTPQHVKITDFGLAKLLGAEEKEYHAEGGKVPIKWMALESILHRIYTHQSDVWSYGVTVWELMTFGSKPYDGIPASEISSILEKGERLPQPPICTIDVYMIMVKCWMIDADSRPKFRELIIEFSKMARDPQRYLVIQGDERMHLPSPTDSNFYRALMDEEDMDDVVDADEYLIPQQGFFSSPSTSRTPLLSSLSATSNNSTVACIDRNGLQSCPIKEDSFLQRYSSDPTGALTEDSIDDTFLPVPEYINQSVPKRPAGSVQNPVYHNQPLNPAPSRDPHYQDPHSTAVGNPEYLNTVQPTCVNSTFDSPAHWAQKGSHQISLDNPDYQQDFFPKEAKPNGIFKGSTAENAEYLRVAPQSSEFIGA

[8] = biological target: Follistatin-related protein 3 (Homo sapiens) (UniProt O95633); experiment: compounds binding follistatin-related protein 3 – biochemical, small-molecule microarray, 635 nm fluorescence, primary screen (AID 1105); details: FSTL3 binding, higher = more signal;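 further: score merges emission near 667 nm and signal to noise per printed spot across three slides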
Sequence of Follistatin-related protein 3 (Homo sapiens) (O95633 whole entry, looked up): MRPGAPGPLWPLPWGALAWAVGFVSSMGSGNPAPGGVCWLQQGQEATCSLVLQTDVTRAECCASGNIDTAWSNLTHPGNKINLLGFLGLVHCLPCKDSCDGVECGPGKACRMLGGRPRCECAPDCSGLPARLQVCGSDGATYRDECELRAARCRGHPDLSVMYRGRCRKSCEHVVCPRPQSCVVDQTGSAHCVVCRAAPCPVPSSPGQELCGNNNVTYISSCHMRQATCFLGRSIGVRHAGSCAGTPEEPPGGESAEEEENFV

[9] = biological target: Dickkopf-related protein 1 (Homo sapiens) (UniProt O94907); experiment: small molecules binding DKK1 protein – biochemical, small-molecule microarray, 635 nm fluorescence scan, primary screen (AID 1106); details: higher = more signal;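 further: score merges emission near 667 nm with signal to noise over three replicate slides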
Sequence of Dickkopf-related protein 1 (Homo sapiens) (O94907 whole entry, looked up): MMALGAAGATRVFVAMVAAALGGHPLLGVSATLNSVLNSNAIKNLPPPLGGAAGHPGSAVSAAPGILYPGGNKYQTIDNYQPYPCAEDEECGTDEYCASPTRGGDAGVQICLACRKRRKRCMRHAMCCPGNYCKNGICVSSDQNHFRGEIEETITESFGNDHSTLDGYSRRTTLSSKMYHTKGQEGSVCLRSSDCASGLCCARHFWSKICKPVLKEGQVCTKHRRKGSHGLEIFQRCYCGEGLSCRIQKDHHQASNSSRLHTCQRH

[10] = test system: Inhibin beta A chain (activin A); experiment: small molecules binding activin A – biochemical, small-molecule microarray, 635 nm fluorescence scan, primary screen (AID 1107); details: INHBA, higher = more signal;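 further: mouse activin A protein probed at 4.33 µg/mL on printed slides; score merges bound-protein fluorescence near 667 nm with spot signal-to-noise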

| SMILES | composite z-score [1] | composite z-score [2] | composite z-score [3] | z-score [4] | composite z-score [5] | composite z-score [6] | composite z-score [7] | composite z-score [8] | composite z-score [9] | composite z-score [10] |
| --- | --- | --- | --- | --- | --- | --- | --- | --- | --- | --- |
| COCCCNC(=O)[C@@H]1c2ccccc2C(=O)N(Cc2ccccc2C(F)(F)F)[C@H]1c1ccc(CO)cc1 | 1.58 | 0.484 | 0.879 | 0.354 (inactive) | -0.0537 | 0.575 | -0.222 | -0.582 | -0.595 | 0.923 |
| COC(=O)[C@@]1(Cc2ccc(OC)cc2)[C@H]2c3cc(C(=O)N4CCCC4)n(CCc4cc5ccccc5[nH]4)c3C[C@H]2CN1C(=O)c1ccccc1 | 1.52 | 1.64 | 1.43 | 0.0555 (inactive) | 0.893 | 0.591 | 0.124 | 1.2 | -0.281 | 0.881 |
| NC(=O)N1C(=O)C2C(C1=O)C1C=C(CCCO)C2C(c2cccs2)N1Cc1cc2c(cc1Br)OCO2 (stereo not given) | 0.884 | -0.198 | 0.229 | 0.701 (inactive) | -0.284 | -0.0207 | -0.495 | -0.289 | -0.756 | 0.975 |
| O=C(O)[C@]1(Cc2ccccc2)N=C(c2ccc(OCCCO)cc2)O[C@@H]1c1ccccc1 | 0.122 | 0.568 | 0.926 | 0.771 (inactive) | -0.74 | -1.23 | -0.856 | -1.07 | -1.16 | 0.848 |
| COCCCNC(=O)[C@@]1(Sc2ccc(C)cc2)CC(=O)N(C2Cc3ccccc3C2)[C@@H]1c1ccc(CO)cc1I | 0.693 | 0.59 | 0.947 | -0.697 (inactive) | -0.235 | -1.1 | -0.689 | -1.58 | -1.77 | 0.388 |
| [N-]=[N+]=Nc1ccccc1[C@H]1OC(c2ccc(OCCCO)cc2)=N[C@@]1(CCS(=O)(=O)c1ccccc1)C(=O)N1CCCCC1 | 1.37 | 1.27 | 1.27 | -1.21 (inactive) | 0.354 | 0.797 | 0.0374 | 0.801 | -0.44 | 1.38 |
| CCOC(=O)C[C@H]1[C@H](OC(=O)c2ccc(-c3ccccc3)cc2)[C@@H](NC(=O)c2ccc3ccccc3c2)c2cc(OCCCO)ccc2N1C(=O)c1ccc2ccccc2n1 | 0.33 | -0.0069 | 0.221 | -0.634 (inactive) | 0.577 | 0.439 | 0.098 | 0.458 | 0.426 | 0.31 |
| COc1cc2c(cc1OC)CN(C(=O)[C@@H]1[C@H]3C(=O)O[C@H](c4ccccc4)[C@H](c4ccccc4)N3[C@H](c3ccccc3OCCO)[C@@]13C(=O)Nc1ccc(C#CC4(O)CCCCCC4)cc13)CC2 | 1.1 | 0.159 | 0.0184 | 0.582 (inactive) | 0.366 | 1.13 | 0.368 | 0.511 | 0.383 | 0.275 |
| COc1ccc(C(O)C2C=CC3C(=O)N(c4ccccc4)C(=O)C3N2Nc2ccc(C#N)cc2)c2ccccc12 (stereo not given) | 1.2 | 0.585 | 0.917 | 1.8 (inactive) | 0.581 | 0.811 | -0.0239 | 0.733 | 0.138 | 0.675 |
| CCOC(=CC(=O)OC)CC(O)c1cccc(Cl)c1 (stereo not given) | 0.971 | -0.132 | 0.445 | -1.02 (inactive) | -0.617 | 0.982 | -0.779 | -0.151 | -1.3 | -0.297 |
| CCOC(=O)C1=CC[C@@H](c2ccccc2)N(S(=O)(=O)c2ccc(C)cc2)C1 | 0.243 | 0.617 | 0.931 | 0.259 (inactive) | -0.0077 | 0.121 | 0.0223 | 0.36 | 0.107 | 1.29 |
| O=C(CS)NCCCCCCNC(=O)[C@H]1C[C@H]2C(=O)N[C@@H](Cc3ccccc3)C(=O)N2[C@H]1c1cccc(OCCO)c1 | 1.62 | -0.0581 | 0.232 | 0.479 (inactive) | 1.51 | 1.25 | 1.39 | 1.52 | 1.34 | 0.68 |
| CC(=O)N1Cc2ccccc2C[C@]2(N=C(c3ccc(OCCCO)cc3)O[C@@H]2c2ccccc2)C1=O | 1.55 | 0.835 | 1.05 | -2.31 (inactive) | 0.897 | 1.26 | 0.17 | 0.33 | 0.275 | 0.503 |
| COC(=O)C1(Cc2ccccc2)C=C2C(=C(C(C)C)C(=O)C2C)CN1 (stereo not given) | -1.21 | 1.34 | 1.36 | 1.62 (inactive) | -0.713 | -1.51 | -0.449 | -0.482 | -1.41 | 1.35 |
| CC(CO)N1C(=O)[C@@H]2C3C(=O)OCCC/C=C\[C@H]3OC23C=CCN(Cn2nnc4ccccc42)C(=O)[C@@H]13 (stereo not given in full) | 1.82 | -0.0595 | -0.102 | -0.411 (inactive) | -0.134 | -0.527 | -0.718 | -0.474 | -0.361 | 0.339 |
| CC(C)CNC(=O)[C@@H]1c2ccccc2C(=O)N(Cc2cc(F)cc(C(F)(F)F)c2)[C@H]1c1ccc(CO)cc1 | 0.311 | 0.806 | 1.01 | -0.621 (inactive) | 0.301 | 0.13 | -0.315 | 0.328 | 0.258 | 0.669 |
| COC(=O)[C@]1(CCS(=O)(=O)c2ccccc2)N=C(c2ccc(OCCCO)cc2)O[C@@H]1c1ccccc1CN=[N+]=[N-] | 1.24 | 0.366 | 0.763 | 1.08 (inactive) | 0.63 | 1.28 | 0.231 | 0.702 | 0.0636 | 0.681 |

| SMILES | composite z-score [1] | composite z-score [2] | composite z-score [3] | z-score [4] | composite z-score [5] | composite z-score [6] | composite z-score [7] | composite z-score [8] | composite z-score [9] | composite z-score [10] |
| --- | --- | --- | --- | --- | --- | --- | --- | --- | --- | --- |
| CCOC(=O)C[C@H]1[C@H](OC(=O)Cc2ccc3c(c2)OCO3)[C@@H](NC(=O)Cc2ccc(OC)cc2)c2cc(OCCCO)ccc2N1C(=O)c1ccccc1 | 1.07 | 0.423 | 0.383 | -0.484 (inactive) | 0.647 | 0.614 | 0.0042 | 0.312 | 0.149 | 0.265 |
| COc1cc(CO)cc(I)c1O[C@H]1C=C(C(=O)NCCO)C[C@@H](N(CC2CCCCC2)C(=O)c2ccc(C(F)(F)F)cc2)[C@@H]1O | 0.199 | -0.267 | -0.49 | -0.0436 (inactive) | 0.626 | 0.0722 | 0.515 | 0.483 | 0.521 | 0.0031 |
| CO[C@H]1O[C@H](CO)[C@@H](OC(=O)Nc2ccc(Oc3ccccc3)cc2)[C@H](OC(=O)Nc2ccccc2-c2ccccc2)[C@@H]1OC(=O)Nc1ccccc1-c1ccccc1 | 1.31 | 0.686 | 0.609 | -1.52 (inactive) | 0.959 | 1.15 | 0.223 | 0.787 | 0.338 | 0.586 |
| COc1ccccc1CN1C(=O)c2ccccc2[C@@H](C(=O)NC(C)C)[C@@H]1c1ccc(CO)cc1 | 0.567 | 0.711 | 0.756 | 0.011 (inactive) | 1.33 | 1.23 | 0.754 | 1.24 | 0.673 | 0.93 |
| O=C1c2ccccc2[C@@]2(Cc3ccccc3N(C3CC3)C2=O)[C@H](c2ccc(CO)cc2)N1C1CCCCC1 | -1.5 | 0.16 | 0.615 | -0.402 (inactive) | -0.364 | -0.492 | -0.412 | -0.558 | -0.526 | 0.5 |
| COCCCNC(=O)[C@]1(CCC(=O)OC(C)(C)C)N=C(c2ccc(OCCCO)cc2)O[C@@H]1c1ccccc1 | 1.31 | 1.33 | 0.701 | -0.307 (inactive) | 0.417 | 1.28 | -0.301 | -0.47 | -0.261 | -0.497 |
| C=CCOC(=O)[C@@H]1[C@H]2C(=O)O[C@H](c3ccccc3)[C@H](c3ccccc3)N2[C@H](c2ccc(OCCOC(=O)[C@H]3C[C@H]4C(=O)N[C@@H](CCCC[N+](C)(C)C)C(=O)N4[C@H]3c3ccc(O)cc3)cc2)[C@@]12C(=O)Nc1ccc(I)cc12 | 1.6 | -0.144 | -0.248 | -0.178 (inactive) | 1.46 | 1.33 | 1.18 | 1.51 | 1.03 | 0.467 |
| O=c1cccc(-c2ccc(C(F)(F)F)cc2)o1 | -0.426 | -0.0458 | 0.239 | 0.0423 (inactive) | -0.46 | -0.762 | -0.215 | -0.936 | -0.572 | 0.339 |
| CC(C)N1CC=CC23O[C@@H]4C=CCOC(=O)[C@@H]4[C@H]2C(=O)N(C(C)CO)[C@@H]3C1=O (stereo not given in full) | 0.776 | -0.162 | 0.559 | 0.408 (inactive) | -0.724 | -1.99 | -1.29 | -0.93 | -1.21 | -0.116 |
| CCOC(=O)C[C@H]1[C@H](OC(=O)c2ccccc2-c2ccccc2)[C@@H](NC(=O)c2ccc3ccccc3n2)c2cc(OCCCO)ccc2N1C(=O)c1ccc2ccccc2n1 | 0.638 | -0.267 | -0.535 | -1.19 (inactive) | 0.611 | 0.0214 | 0.378 | 0.469 | 0.452 | -0.0055 |
| [N-]=[N+]=Nc1ccccc1C[C@@]1(C(=O)O)N=C(c2ccc(OCCCO)cc2)O[C@@H]1c1ccccc1 | 1.56 | 0.609 | 0.945 | -0.282 (inactive) | 0.0372 | 0.0458 | -0.423 | 0.126 | -0.829 | 0.638 |
| Cc1ccc(S[C@]2(C(=O)NCC(C)C)CC(=O)N(Cc3ccccc3Cl)[C@@H]2c2ccc(CO)cc2I)cc1 | 1.22 | 0.117 | 0.791 | -0.611 (inactive) | -0.85 | -0.408 | -0.409 | -0.615 | -0.557 | 0.67 |
| CC(C)C[C@@H]1NC(=O)[C@H]2C[C@@H](C(=O)NCCCCCC[N+](C)(C)C)[C@@H](c3cccc(OCCO)c3)N2C1=O | 1.14 | -0.231 | -0.0365 | -0.713 (inactive) | 0.293 | 0.661 | 0.109 | 0.504 | 0.438 | 0.682 |
| NCCCCCNC(=O)[C@@H]1C[C@@H]2C(=O)N[C@@H](CCCCN)C(=O)N2[C@@H]1c1cccc(OCCO)c1 | 0.858 | 1.24 | 0.826 | -0.107 (inactive) | 0.699 | 0.642 | -0.0511 | 1.44 | 0.969 | 0.428 |
| CCOC(=O)C[C@H]1[C@H](OC(=O)c2ccccc2-c2ccccc2)[C@@H](NC(=O)CC(C)C)c2cc(OCCCO)ccc2N1C(=O)c1ccc2ccccc2n1 | 0.74 | -0.0242 | -0.187 | -0.263 (inactive) | 0.513 | 0.561 | 0.159 | 0.368 | 0.45 | 1.08 |
| [N-]=[N+]=Nc1ccccc1[C@@H]1OC(c2ccc(OCCCO)cc2)=N[C@]1(CCS(=O)(=O)c1ccccc1)C(=O)NCCN1CCOCC1 | 1.25 | 1.1 | 1.2 | -0.582 (inactive) | 0.832 | 1.29 | 0.652 | 0.374 | -0.0291 | 1.28 |

From PubChem BioAssay
